HT1080 IDH1KD tx – toxicity to HT-1080 IDH1 knockdown cells (counter line); HT-1080 IDH1 knockdown viability, ATP luminescence, 48 h; Potency, µM (titrated, usually from 46.1 µM), without a hit: at the highest dose activity, negative = toxicity, actives largely listed as cytotoxic; hit rate 2% among 360,000; AID 686971;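 note: potency is the fitted concentration of half-maximal effect; 0% = DMSO wells and -100% = cell-free medium wells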
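CellTiter-Glo luminescence after 48 h compound exposure at 37 degrees C of IDH1-knockdown HT-1080 cells in 5% FBS RPMI. %Activity scaled between DMSO wells and cell-free media wells, with curves fitted and assigned curve classes.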
TDP1 cell noCPT – qHTS for Inhibitors of human tyrosyl-DNA phosphodiesterase 1 (TDP1): qHTS in cells in absence of CPT; DT40 Tdp1-/- hTDP1 cells, no CPT, ATP luminescence, 48 h; Potency, µM (doses to about 46.2 µM), without a hit: top-dose activity change, negative = growth inhibition, most hits filed as inhibitors; hit rate 15% among 420,000; note: potency is the fitted concentration of half-maximal effect; nearly all actives have a fitted effect of over 55% in size
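Growth kinetics read by CellTiter-Glo luminescence after ≥48 hr at 37 °C. Cells: DT40 Tdp1-/- stably carrying human TDP1, 400 per well, compound exposure in the absence of CPT (DMSO vehicle).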
IL-1B inflam inh – inhibitors of inflammasome signaling (IL-1 beta secretion). activity change, % at 57.5 µM. hit rate 4.7% among 360,000. THP-1 LPS/ATP IL-1B secretion, AlphaLISA, 16 h; active compounds read low; in the data active = activity change below about -50%; inconclusive = mostly about -30% to -49%
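THP-1 cells pretreated 1 hr with compounds (up to 57.5 uM final), then stimulated with LPS (250 ng/mL final) plus ATP (1.25 mM final); secreted IL-1B measured by AlphaLISA after 16 hr, decreased signal indicating inhibition.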
TDP1 cell CPT – DT40-hTDP1 cell growth loss with CPT. AID 686979. hit rate 12% among 420,000. Potency, µM (series often up to 46.2 µM), for inactives: at the highest dose activity change, negative = growth inhibition, usual class: inhibitors. chicken DT40 Tdp1-/-;hTDP1 cells + 20 nM CPT, ATP luminescence, 48 h; note: potency is the fitted concentration of half-maximal effect; nearly all actives have a fitted effect of over 55% in size
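Chicken DT40 Tdp1-/- cells stably complemented with human TDP1 were seeded at 400 cells/well in medium containing 20 nM camptothecin, exposed to pin-transferred compounds, and grown at 37 °C for at least 48 hr. Viability was read as ATP luminescence.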
ELG1 DNA repair – ELG1-dependent DNA repair inhibition | HEK293T ELG1-luciferase reporter, luminescence, 16 h; DNA damage induced by 5-fluorouridine | hit rate 2.3% among 330,000 | Potency, µM (highest dose often 46.1 µM), without a hit: at the top dose activity change, negative = inhibition, most hits filed as inhibitors | AID 504467; note: potency is the fitted concentration of half-maximal effect; nearly all actives have a fitted effect of over 55% in size
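HEK293T cells expressing luciferase-tagged ELG1 (2,000/well) received 5-Fluorouridine plus compound or DMSO for 16 hr at 37 °C. Luciferase was read by ONE-Glo luminescence after 30 min at room temperature.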
HT1080-NT tox – kills 2HG-producing HT-1080-NT fibrosarcoma cells; HT-1080-NT fibrosarcoma viability, CellTiter-Glo ATP luminescence, 48 h; Potency, µM (top dose mostly 46.1 µM), inactives show top-dose activity, negative = less viability, hits mostly cytotoxic; hit rate 1.6% among 360,000; AID 686970;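 note: NT is the 2HG producing partner of a matched IDH1 knockdown line; potency is the fitted concentration of half-maximal effect; 0% = DMSO-treated cells and -100% = media-only wells without cells; nearly all actives have a fitted effect of over 55% in size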
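Compounds were tested in concentration-response format on HT-1080-NT cells for 48 hours at 37 degrees C. Cell viability came from CellTiter-Glo luminescence; curves were classified by r2, response magnitude and activity.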
* marks the source's active call; other numbers are inactive results; ? = inconclusive; / = no result given; [ ] = another dose, or the depositor's remark. An excerpt weighted towards active compounds, which were near 19% of everything screened. Unless noted, calls come from the whole dose curve; as a rule, active = well fitted curve in the direction sought with a large enough effect; inconclusive = small, poorly fitted or top-dose-only effect, or another doubt; inactive = no such curve, though single readings can be large; an effect the other way counts as inactive or inconclusive. Unless noted, % is set by controls: 0 for no effect and ±100 for the full control effect.

SMILES	HT1080 IDH1KD tx	TDP1 cell noCPT	IL-1B inflam inh	TDP1 cell CPT	ELG1 DNA repair	HT1080-NT tox
CCCCCn1c(N)c(-c2nc3ccccc3s2)c2c([N+](=O)[O-])nn(CC)c(=O)c21	1%	?	-4	?	2.6µM*	0%
c1ccc(CCc2cn(C[C@H]3CC[C@@H]([C@@H]4CC[C@H](Cn5cc(CCc6ccccc6)nn5)O4)O3)nn2)cc1	2%	15µM*	-4	?	?	2%
O=C(CCNC(=O)C1CCN(S(=O)(=O)c2ccc(F)cc2)CC1)NCCc1ccc(Cl)cc1	-2%	?	-2	?	1%	-18%
CS(=O)(=O)c1ccc(Cl)c(NC(=O)CCN2C(=O)NC3(CCCC3)C2=O)c1	13%	10%	6	20%	0%	9%
Cc1c(C(=O)N2CCCCC2CCN2CCCC2=O)oc2c(F)cccc12 (centres undefined)	-3%	-26%	-17	?	20%	-3%
N=c1sccn1CC(=O)Nc1cccc(S(=O)(=O)N2CCCCCC2)c1	-18%	21µM*	-2	?	?	0%
Cc1nn(Cc2ccc(F)cc2)c2sc(C(=O)Nc3ccc(N4CCOCC4)cc3N3CCOCC3)cc12	?	7.3µM*	-26	8.2µM*	18µM*	-2%
O=C(Nc1ccc2ccccc2c1)C(c1ccccc1)n1c(=O)c(-c2cc3ccccc3[nH]2)nc2ccccc21 (centres undefined)	-19%	16µM*	67	?	/	-28%
CS(=O)(=O)c1ncc(Cl)c(C(=O)N(Cc2ccc(Cl)cc2)Cc2ccco2)n1	/	1.3µM*	/	0.65µM*	/	/
O=C(OCC(=O)N1CCc2ccccc2C1)c1ccc(F)cc1Cl	0%	-15%	-7	4%	?	-3%
O=C(CN1CCN(C(c2ccccc2)c2ccccc2)CC1)Nc1ccc(N2CCOCC2)cc1	8%	9%	11	-6%	-1%	0%
c1ccc(Cc2nnc(N3CCCCC3)c3ccccc23)cc1	?	?	-86*	-28%	0%	-2%
c1ccc(C(c2ccccc2)N2CCCC3(CCNCC3)C2)cc1	/	6.5µM*	/	9.2µM*	/	/
COC(=O)N1CCC2(CCCN(Cc3ccc(C#N)cc3)C2)CC1	/	?	/	-9%	/	/
Cc1nc(C(=O)NNC(=O)c2ccc(C(F)(F)F)cc2)cs1	?	21µM*	55	?	-10%	-24%
COc1ccc(C2CC(c3ccccc3)=NN2c2ccc(/C=N/NC(=O)c3ccncc3)cc2)cc1 (centres undefined)	-21%	?	15	?	?	-14%
Cc1ccc(S(=O)(=O)NCCC(=O)NCCCSc2ccccc2)cc1	-9%	-26%	-28	-27%	-18%	-1%
COc1ccc(C)cc1NC(=O)NCc1cccn1Cc1ccccc1	/	?	/	-19%	/	/
Cc1c(C)c2c(c(C)c1O)CCC(C)(COc1ccc(CC3SC(=O)NC3=O)cc1)O2 (centres undefined)	/	13µM*	/	13µM*	/	/
Cc1nnc(N2CCCC(C(=O)NCCc3ccccc3)C2)c2nn(-c3ccccc3)c(C)c12 (centres undefined)	/	18µM*	/	?	/	/
O=C(COc1ccccc1)Nc1nnc(SCc2cc(=O)c3ccccc3[nH]2)s1	/	?	/	-23%	/	/
c1nc(NCc2ccc3c(c2)OCO3)c2cc(-c3ccc4c(c3)OCCO4)ccc2n1	/	/	/	/	-24%	/
O=C(CC(=O)c1ccccc1)c1ccccc1	-20%	?	25	?	/	-3%
Cc1cc(=O)n(Cc2c(F)cccc2Cl)c2c1c(C)nn2C	/	-25%	/	?	/	/
O=C(NCc1cccnc1)c1ccc(-c2cc3ccccc3oc2=O)cc1	?	?	-22	12µM*	2%	?
SMILES	HT1080 IDH1KD tx	TDP1 cell noCPT	IL-1B inflam inh	TDP1 cell CPT	ELG1 DNA repair	HT1080-NT tox
CN(C)CCCN(C(=O)c1ccc(Br)s1)c1nc2cc3c(cc2s1)OCCO3	?	?	-93*	29µM*	21%	-10%
CC(C)(C)c1ccc(-n2ncc3c2CCCC3NC(=O)CN2CCCCC2=O)cc1 (centres undefined)	?	?	12	16µM*	-10%	?
Cc1ccc(N2CC(C(=O)Nc3cccc(C(=O)NC4CC4)c3)CC2=O)cc1 (centres undefined)	7%	1%	19	-5%	-6%	16%
CCC(C)NC(=O)c1cnn(-c2cccc(F)c2)c1-n1cccc1 (centres undefined)	/	16µM*	/	21µM*	/	/
Cc1ccc(-c2ccnc(-n3ncc(C(=O)N4CCCCC4c4cccnc4)c3C3CC3)n2)o1 (centres undefined)	/	-3%	/	15%[9.04 µM]	/	/
N#CCSc1ccc2nc(-c3ccccc3)cn2n1	-2%	-13%	7	4%	?	7%
COc1cc(C(=O)NCC(c2cccs2)N2CCc3ccccc32)cc(OC)c1OC (centres undefined)	-15%	21µM*	?	?	?	-17%
CSc1ccc(CN2CCC2(C)C(=O)NC2CCc3ccccc32)cc1 (centres undefined)	?	16µM*	-1	?	/	?
Oc1ccccc1/C=N/Nc1nn[nH]n1	-11%	-7%	-26	-8%	-8%	27%
O=C1N/C(=N/N=C/c2ccccc2O)SC1Cc1ccc(F)cc1 (centres undefined)	23µM*	0.029µM*	132	0.18µM*	?	?
CC(C)NCC(=O)C12CC3CC(CC(C3)C1)C2	1%	-4%	-4	-4%	?	-4%
O=C(Nc1cccnc1)c1cc(-c2ccc(Br)cc2)nc2ccccc12	?	?	-77*	?	?	?
Fc1ccc(-c2csc(=Nc3cccc(C(F)(F)F)c3)n2Cc2ccc3c(c2)OCO3)cc1	/	13µM*	/	13µM*	/	/
CCC(C)n1cnc2c(c1=O)c1nc3ccccc3nc1n2Cc1ccc(OC)cc1 (centres undefined)	7%	15µM*	-25	?	?	?
CCOc1ccc(C(C)C)cc1S(=O)(=O)Nc1cccc(-c2ccc(N3CCOCC3)nn2)c1	/	15µM*	/	?	/	/
Cc1cccc(CS(=O)(=O)c2ncc(Cl)c(C(=O)Nc3nnc(C(C)C)s3)n2)c1	7.3µM*	13µM*	-102*	4.6µM*	?	10µM*
Cc1cc(N2CCOCC2)nc2ccc(NC(=S)NCc3ccc4c(c3)OCO4)cc12	0%	18µM*	-12	?	?	-1%
C[C@@H]1CN([C@@H](C)CO)C(=O)c2cc(Br)cnc2O[C@@H]1CN(C)Cc1ccc(Oc2ccccc2)cc1	-18%	16µM*	-52*	-1%	/	-14%

Source: PubChem
